Most compounds without a hit are left out; they make up all but 21% or so of the library.
DRD3 agonist: qHTS of D3 Dopamine Receptor Agonist: qHTS; D(3) dopamine receptor (Homo sapiens), P35462; max activation, %; 410,000 compounds, 0.58% hits; D3R DiscoveRx beta-arrestin cells, luminescence, 90 min; AID 652048, 2013; in the data active = max activation above about 30%
Target sequence (P35462 whole entry, looked up): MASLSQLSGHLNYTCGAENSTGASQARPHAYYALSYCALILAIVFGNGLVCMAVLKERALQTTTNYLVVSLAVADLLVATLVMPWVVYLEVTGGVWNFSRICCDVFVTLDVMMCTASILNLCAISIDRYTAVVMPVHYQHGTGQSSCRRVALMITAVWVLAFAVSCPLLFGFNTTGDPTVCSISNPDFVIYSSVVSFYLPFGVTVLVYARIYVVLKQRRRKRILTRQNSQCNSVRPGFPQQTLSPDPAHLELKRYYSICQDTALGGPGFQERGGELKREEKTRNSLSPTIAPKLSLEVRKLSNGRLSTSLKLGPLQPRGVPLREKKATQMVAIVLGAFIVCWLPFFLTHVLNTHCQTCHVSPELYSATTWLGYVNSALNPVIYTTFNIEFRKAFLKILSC
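Agonist-mode cell screen: cells plated at 1500/well and incubated overnight at 37 °C, then exposed to library compounds for 90 min at 37 °C. Detection reagent was added for 30–60 min at room temperature, and luminescence was read.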
ClpP mod: qHTS Assay for Activators of ClpP. ATP-dependent Clp protease proteolytic subunit (Bacillus subtilis (strain 168)), P80244. purified B. subtilis ClpP, FRET peptide cleavage, 20 min. Potency, µM (highest dose often 57.5 µM). 340,000 compounds, 1.9% hits. AID 651965, 2013; active = well fitted falling curve with a large enough effect; inconclusive = small, poorly fitted or top-dose-only effect; inactive = no such curve, though single readings can be large or run the other way; note: the source files actives as falling curves though it sought activators and does not explain the sign; nearly all actives have a fitted effect of over 65% in size
Target sequence (P80244 whole entry, looked up): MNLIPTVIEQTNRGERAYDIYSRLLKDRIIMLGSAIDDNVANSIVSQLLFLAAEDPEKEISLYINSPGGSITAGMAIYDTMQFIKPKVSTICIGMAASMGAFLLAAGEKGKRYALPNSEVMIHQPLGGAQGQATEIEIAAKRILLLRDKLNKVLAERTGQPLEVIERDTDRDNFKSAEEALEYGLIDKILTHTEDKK
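ClpP 10 microg/mL final, pH 8 Tris/KCl buffer with BSA, glycerol, Tween-20; compound pinned in; FRET-FV substrate; RT 20 min; Ex320/Em430; ΔFRET vs ADEP 5.8 microM, DMSO, no enzyme.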
IL-1B inflam inh: qHTS for Inhibitors of Inflammasome Signaling: IL-1-beta AlphaLISA Primary Screen | THP-1 LPS/ATP IL-1B secretion, AlphaLISA, 16 h; stronger effect = lower value | activity change, % at 57.5 µM | 360,000 compounds, 4.7% hits | AID 743279, 2014; in the data active = activity change below about -50%; inconclusive = mostly about -30% to -49%
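THP-1 cells pretreated 1 hr with compounds (up to 57.5 uM final), then stimulated with LPS (250 ng/mL final) plus ATP (1.25 mM final); secreted IL-1B measured by AlphaLISA after 16 hr, decreased signal indicating inhibition.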
DRD3 antagonist: qHTS of D3 Dopamine Receptor Antagonist: qHTS; 360,000 compounds, 2.5% hits; D3R cells, DiscoveRx beta-arrestin luminescence, antagonist mode; stronger effect = lower value; max response, negative = inhibition, %; AID 652054, 2013; in the data active = max response below about -50%; inconclusive = no clear call, values can overlap the other calls
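Cells expressing the human receptor were seeded at 1500 cells/well, incubated overnight at 37 degrees C in 5% CO2, then exposed to library compounds with dopamine controls for 90 minutes at 37 degrees C before luminescent detection.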
DT40 TDP1 CPT: qHTS for Inhibitors of human tyrosyl-DNA phosphodiesterase 1 (TDP1): qHTS in cells in presence of CPT; AID 686979, 2013; Potency, µM (highest dose often 46.2 µM), usual class: inhibitors; 420,000 compounds, 12% hits; chicken DT40 Tdp1-/-;hTDP1 cells + 20 nM CPT, ATP luminescence, 48 h; note: nearly all actives have a fitted effect of over 55% in size
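Chicken DT40 Tdp1-/- cells stably complemented with human TDP1 were seeded at 400 cells/well in medium containing 20 nM camptothecin, exposed to pin-transferred compounds, and grown at 37 °C for at least 48 hr. Viability was read as ATP luminescence.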
DT40 TDP1 no CPT: qHTS for Inhibitors of human tyrosyl-DNA phosphodiesterase 1 (TDP1): qHTS in cells in absence of CPT. DT40 Tdp1-/- hTDP1 cells, no CPT, ATP luminescence, 48 h. Potency, µM (series often up to 46.2 µM), hits mostly inhibitors. 420,000 compounds, 15% hits. AID 686978, 2013; note: nearly all actives have a fitted effect of over 55% in size
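Chicken DT40 Tdp1-/- cells stably complemented with human TDP1 were seeded at 400 cells/well with DMSO in place of 20 nM camptothecin. After compound pinning, cells grew at least 48 hr at 37 °C; viability read by CellTiter-Glo luminescence.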
Numbers stand for hits; – = inactive; ? = inconclusive; · = no result shown; ! = not active in a repeat; [ ] = dose if it differs, or a comment. Unless noted, calls come from the whole dose curve; as a rule, active = well fitted inhibition curve with a large enough effect; inconclusive = small, poorly fitted or top-dose-only effect; inactive = flat fitted curve, though single readings scatter.

SMILES	DRD3 agonist	ClpP mod	IL-1B inflam inh	DRD3 antagonist	DT40 TDP1 CPT	DT40 TDP1 no CPT
C/C=C1\COC(C(=O)NCc2cccc(OC)c2OC)(C(F)(F)F)C=C1C=C1CCCCC1 (stereo not drawn)	–	–	?	–	15µM	16µM
Cc1ccc(NC(=O)CCn2nc(C)c(S(=O)(=O)N3CCCCC3)c2C)cc1Cl	–	–	·	·	?	16µM
O=C(/C=C/c1cccc2ccccc12)c1ccncc1	–	–	-82.5	–	20.6µM	14.6µM
COc1ccc(-n2cnnc2SCC(=O)N2CCN(c3ccccc3)CC2)cc1	–	?	–	–	–	?
CCC(C)c1ccccc1OCCn1c(CCNC(=O)C2CCCCC2)nc2ccccc21 (stereo not drawn)	·	–	·	·	?	?
C=CCn1c(=O)c(C(=O)NCCc2ccccc2)c(O)c2ccccc21	–	–	–	–	21µM	?
C/C(=N\NC(=O)CCc1ccccc1)C1C(=O)c2ccccc2C1=O	–	–	–	?	1.6µM	2.6µM
Cc1ccc(S(=O)(=O)Nc2ccc3c(c2)OCCO3)c(C)c1NS(C)(=O)=O	–	·	–	–	?	10.3µM
CC(=O)N(Cc1nc2sc(C)c(C)c2c(=O)[nH]1)C1CCCC1	–	–	–	–	20.6µM	?
COC(=O)c1cc(CNC(=O)c2ccccc2)cc(NC(=O)c2ccccc2OC)c1	·	·	·	·	–[9.04 µM]	?
CNCCC=C1c2ccccc2CCc2ccccc21	–	–	-64	-91	9.2µM	21µM
C/C(=N\NC(=O)c1cccc(Cl)c1)C1C(=O)c2ccccc2C1=O	–	–	–	–	0.92µM	0.82µM
CCn1ccnc1CNC(=O)C1CCC(=O)N(Cc2ccccc2F)C1 (stereo not drawn)	–	–	–	–	–	–
O=C(CSc1ccc(Cl)cc1)Nc1cccc(-c2nc3ncccc3o2)c1	–	–	?	–	?	18µM
Cn1cc(-c2nc3cnc(Oc4ccccc4)nc3n(C3CC3)c2=O)c2ccccc21	·	·	·	·	–	–
O=C(Nc1ccc(Cl)cc1)Nc1nnc(SCc2ccc(Cl)cc2)s1	–	–	–	–	–	–
CCCCn1nnnc1C(c1cc2ccccc2o1)N1CCCC1 (stereo not drawn)	–	–	–	–	?	–
Cc1ccc(S(=O)(=O)N2C[C@@H]3CCCC[C@@H]3[C@@H](C)[C@H]2CC(=O)c2ccccc2)cc1	–	–	–	–	15µM	13µM
CCC1C(=NO)C(CC)C(c2ccccc2)NC1c1ccccc1 (stereo not drawn)	–	·	-51	–	?	?
ON=C1c2ccccc2-c2cc(Br)ccc21	–	–	-52	–	7.3µM	?
N#Cc1nc(-c2ccccc2Cl)oc1N1CCCCC1	–	10µM	-50.7	–	?	9.2µM
Cc1cc(=O)n2c(C(=O)Nc3ccc(C(=O)OC(C)C)cc3)c(C(=O)Nc3ccccc3)sc2n1	–	–	–	–	?	15µM
NC(=O)CC(NC(=O)Cc1cccc2ccccc12)c1ccc(NCc2ccccn2)c([N+](=O)[O-])c1 (stereo not drawn)	–	–	–	–	–	–
NC(=O)CC(NC(=O)Cc1cccc2ccccc12)c1ccc(NCCc2ccccc2F)c([N+](=O)[O-])c1 (stereo not drawn)	–	–	–	–	20.6µM	?
CCOc1ccccc1-n1nnc(S(=O)(=O)c2ccc(C)cc2)c1N	–	–	·	·	?	12µM
SMILES	DRD3 agonist	ClpP mod	IL-1B inflam inh	DRD3 antagonist	DT40 TDP1 CPT	DT40 TDP1 no CPT
CC1CN(C(=O)c2ccc(S(=O)(=O)Nc3ccccc3F)cc2)CC(C)O1 (stereo not drawn)	–	·	–	–	–	–
O=C(CCC1CCCN(C(=O)c2cc3ccccc3o2)C1)NCc1ccc(F)c(F)c1 (stereo not drawn)	–	–	–	–	16µM	16µM
CCN(CCC(=O)Nc1cc(OC)cc(OC)c1)Cc1ccccc1	–	–	–	-67	?	?
CCc1nc2c(OCCn3cccc3)cccn2c1N(C)C(=O)c1cccs1	–	–	–	–	?	–
Cc1ccc2nc(-c3ccc(C)c(NC(=O)CSc4ccc(Cl)cc4)c3)oc2c1	–	–	·	·	13µM	?
C/C(=C\c1ccccc1)C(=O)NCCc1ccccc1	–	·	–	–	–	–
COc1ccc(-n2cc(-c3ccccc3)[n+]3c2CCCCC3)cc1	–	·	?	–	5.8µM	1.2µM
CCc1ccccc1OCc1nc2ccc(S(=O)(=O)N3CCOCC3)cc2[nH]1	–	–	–	-56	23µM	?
Cc1ccc(NC(=O)CN2CCN(Cc3ccccc3)CC2)cc1Cl	–	–	–	–	–	29µM
c1ccc(CSc2ncnc3c2cnn3-c2ccccc2)cc1	–	–	–	–	–	–
CCc1cccc(C)c1NC(=O)C1CC=CCC1C(=O)O (stereo not drawn)	–	·	–	–	?	21µM
CC(=O)Nc1cc(-c2ccccc2F)cn2c(-c3ccccc3)cnc12	–	–	–	–	16µM	?
COc1nc(N)nc(NC(=O)c2cccs2)c1N=O	–	·	-87	–	2.1µM	2.3µM
Cc1cc(C(=O)N2CCN(c3ccccc3)CC2)c(C)o1	–	–	–	–	–	–
Cc1nc2ccc(C(=O)N3CCN(C(=O)c4ccco4)CC3)cn2c1N(C)C(=O)CCc1ccccc1	–	–	–	–	–	–
Cc1oc2cc3oc(=O)c(CC(=O)NCc4ccccc4)c(C)c3cc2c1C	–	–	·	·	6.51µM	8.2µM
CCCCN1C(=N)N([C@@H](C)CN2CCC[C@H]2CN2C(N)=NC[C@H]2CC(C)C)C[C@H]1Cc1ccccc1	–	–	-54.5	–	16.4µM	?
CC#CCC(C)[C@H](O)/C=C/[C@@H]1[C@H]2c3cccc(CCCC(=O)O)c3O[C@H]2C[C@H]1O (stereo partly drawn)	–	·	·	·	–	–
Cc1ccc2c(c1C)OC(=O)CC2(C)C	–	31.6µM	–	–	–	–
CCCCN(C)CCNC(=O)c1cc(-c2ccc(Cl)s2)nc2ccccc12	–	–	·	·	23µM	23µM
CCOc1cc(C2Nc3ccccc3NC3=C2C(=O)CC(C)(C)C3)ccc1OC(C)=O (stereo not drawn)	–	–	–	–	–	–
O=C(NCc1ccc2c(c1)OCO2)C1CC(c2ccc(Cl)cc2)=NO1 (stereo not drawn)	–	–	–	–	–	–
O=C(CCC1CCN(C(=O)c2cncs2)CC1)Nc1ccccc1	–	–	–	–	–	–

High-throughput results as filed in PubChem BioAssay.
